Source: PubChem (several laboratories)
AI-2 QS modul = Vibrio harveyi AI-2 quorum sensing modulators, primary screen, JMH597 strain, luminescence/OD600 ratio; Vibrio harveyi JMH597 AI-2 luminescence/OD600 ratio, 9 h; hits give low values; strain lacks LuxN and CqsS sensors; 0 = neutral-control median; activity change, % at 7.5 µM; actives 0.4% (n = 300,000); AID 2094, 2009; in the data active = activity change below about -75%, passing the limit was not always enough; inconclusive = no clear call, values can overlap the other calls;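 also: luminescence divided by OD600 gain over 9 h not by final OD600 alone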
sPLA2-III inh = human group III sPLA2 inhibitors, primary screen, biochemical, QFRET, BODIPY PC-A2 liposome substrate | Group 3 secretory phospholipase A2 (Homo sapiens), Q9NZ20 | QFRET BODIPY PC-A2 liposome hydrolysis, fluorescence | inhibition, % at 12.2 µM | actives 0.56% (n = 370,000);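 active = inhibition above mean plus 3 SD of compounds lying within the high and low control bounds, cut at about 19% in these data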
Target sequence (Q9NZ20 whole entry, looked up): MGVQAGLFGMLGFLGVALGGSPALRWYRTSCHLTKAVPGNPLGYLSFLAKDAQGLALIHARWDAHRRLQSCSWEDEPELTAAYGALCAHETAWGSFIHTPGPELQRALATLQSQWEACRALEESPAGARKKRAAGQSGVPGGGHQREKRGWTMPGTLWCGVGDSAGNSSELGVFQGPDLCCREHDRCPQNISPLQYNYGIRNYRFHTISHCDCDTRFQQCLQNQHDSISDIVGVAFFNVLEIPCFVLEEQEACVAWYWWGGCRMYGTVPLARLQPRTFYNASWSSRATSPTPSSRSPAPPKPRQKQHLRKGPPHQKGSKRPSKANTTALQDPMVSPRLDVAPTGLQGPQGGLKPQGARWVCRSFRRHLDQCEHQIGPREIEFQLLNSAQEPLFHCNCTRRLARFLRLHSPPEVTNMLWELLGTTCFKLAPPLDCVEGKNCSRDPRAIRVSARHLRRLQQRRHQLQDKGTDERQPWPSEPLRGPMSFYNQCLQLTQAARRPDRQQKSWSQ
ARNT-TACC3 inh = disruptors of ARNT/TACC3 protein interaction, primary screen, biochemical, AlphaScreen, single concentration; Transforming acidic coiled-coil-containing protein 3 (Homo sapiens), Q9Y6A5; AlphaScreen His-ARNT PAS-B/GST-TACC3 binding, luminescence; TACC3 fragment carries E629A point mutation; inhibition, % at 9.99 µM; actives 0.66% (n = 390,000); AID 623870, 2012;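 active = mean inhibition of replicates at least 50% and at least half of replicates each reaching 50%; inconclusive = half or more replicates reach 50% but mean below 50%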
Rin1 Abl inh = inhibitors of Rin1-Abl protein binding, primary screen, biochemical, TR-FRET; inhibition, % at 7.35 µM; actives 0.4% (n = 360,000); AID 588664, 2011; in the data active = inhibition above about 5%, passing the limit was not always enough
Numbers stand for hits; – = inactive; ? = inconclusive; · = no result shown. A selection: hits, their analogues and other compounds. The true share with any hit is near 1.5%.

SMILES	AI-2 QS modul	sPLA2-III inh	ARNT-TACC3 inh	Rin1 Abl inh
Fc1ccc(CSc2nnc(-c3ccco3)o2)cc1	?	–	–	–
O=C(C[C@@H]1CC[C@@H](NC(=O)c2cccnc2)[C@@H](CO)O1)NCc1ccncn1	·	·	–	·
O=C(C[C@@H]1CC[C@H]2[C@@H](COC[C@@H](O)CN2Cc2ccccc2F)O1)NCc1ccccc1F	·	·	–	·
Nc1c(Cl)ncnc1N/N=C/c1ccccn1	·	–	·	·
CCOC(=O)c1cnc(-n2nc(C)cc2C)nc1NC	–	–	48	–
C[C@@H]1CN([C@H](C)CO)C(=O)Cc2cc(NC(=O)Nc3cccc4ccccc34)ccc2O[C@H]1CN(C)CC1CCCCC1	·	·	–	·
C[C@@H]1CN([C@H](C)CO)C(=O)c2cc(-c3ccc(C#N)cc3)cnc2O[C@H]1CN(C)CC1CCCC1	·	·	–	·
COc1cccc(CN2[C@@H](CO)[C@@H]3c4ccccc4N(C(=O)CC(F)(F)F)C[C@@H]32)c1	·	·	–	·
O=C(N/N=C/c1ccccc1)C(O)c1ccccc1 (stereo not drawn)	–	–	–	–
Cc1ccc(C(=O)N/N=C/c2ccc(-c3cccc(Cl)c3)o2)cn1	–	–	–	–
CC(C)NC(=O)N(C)C[C@@H]1OCc2ccccc2-c2ccccc2C(=O)N([C@@H](C)CO)C[C@H]1C	·	·	–	·
CCn1nc(C)cc1-c1nnc(SCC(=O)Nc2ccccc2)n1CCCOC	–	–	–	–
CC(C)CC#Cc1cnc2c(c1)C(=O)N([C@H](C)CO)C[C@@H](C)[C@@H](CN(C)Cc1ccccn1)O2	·	·	–	·
C/C=C/c1ccc2c(c1)O[C@@H](CN(C)C(=O)COC)[C@@H](C)CN([C@H](C)CO)S2(=O)=O	·	·	–	·
CC1(C)Oc2ccc3ccc(=O)oc3c2/C(=C/NNC(N)=S)C1=O	–	–	75	–
O=C(NNc1nc2ccccc2s1)c1ccc(F)cc1	-77	–	–	–
O=C(C[C@H]1CC[C@@H]2[C@H](COC[C@H](O)CN2Cc2cc(F)ccc2F)O1)N[C@H]1CCN(Cc2ccccc2)C1	·	·	–	·
O=C(C[C@H]1CC[C@@H](NC(=O)c2cnccn2)[C@@H](CO)O1)NCc1ccccc1F	·	·	–	·
CS/C(N)=N/N=C/c1cc(C)ccc1O	–	–	–	–
Cc1nc2[nH]c(=S)[nH]c(=O)c2nc1C	·	–	–	–
CCOc1ccc2c(c1)C(C)=CC(C)(C)N2C(=O)Nc1ccccc1	–	·	48	–
COc1ccc(NC(=O)Nc2ccc3c(c2)C(=O)N([C@H](C)CO)C[C@@H](C)[C@@H](CN(C)S(=O)(=O)c2cccs2)O3)cc1	·	·	–	·
Cc1ccc(C)c(-n2c(SCC(=O)N3CCCC3)nnc2-c2ccccn2)c1	–	–	46	–
C[C@@H]1CCCCO[C@@H](CN(C)CC2CC2)[C@H](C)CN([C@@H](C)CO)C(=O)c2cc(NS(C)(=O)=O)ccc2O1	·	·	–	·
CCOc1cc(/C=C2/C(=O)N(c3ccccc3)N=C2C)ccc1OC(=O)c1cccs1	–	·	–	12
SMILES	AI-2 QS modul	sPLA2-III inh	ARNT-TACC3 inh	Rin1 Abl inh
O=C(CSc1ccc(-c2ccccn2)nn1)c1ccc([N+](=O)[O-])cc1	–	–	52	–
O=C(O)c1ccc(NCc2ccc3c(c2)OCO3)cc1	-92	–	·	–
C#CCOCCOCCOCCNc1nc(N2CCN(C(=O)CCCCCCCCCCNC(=O)Cn3cc(CCCCCN)nn3)CC2)nc(N2CCN(C(=O)CCCCCCCCCCNC(=O)[C@H]([C@@H](C)CC)n3cc(CCCCN=C(N)N)nn3)CC2)n1	·	·	–	15
CCCNC(=O)C[C@H]1C[C@H]2c3cc(NS(C)(=O)=O)ccc3O[C@H]2[C@@H](CO)O1	·	·	–	·
COc1ccc(CNc2nc(=S)[nH]c3cc(OC)c(OC)cc23)cc1	–	–	51	–
O=C(CN1C(=O)c2cccc3cccc1c23)Nc1ccc(S(=O)(=O)Nc2nccs2)cc1	-96	–	–	–
COCC(=O)Nc1ccc2c(c1)C(=O)N(C)[C@@H]1CC[C@@H](CC(=O)NCCc3ccncc3)O[C@H]1CO2	·	·	–	·
Cc1noc(C)c1NC(=O)Nc1ccc2c(c1)C(=O)N([C@@H](C)CO)C[C@@H](C)[C@H](CN(C)C(=O)c1ccccc1)OCCCC[C@@H](C)O2	·	·	–	·
C[C@H]1CN([C@@H](C)CO)C(=O)c2cc(C#CCN(C)C)cnc2O[C@H]1CN(C)Cc1ccc(F)cc1	·	·	–	·
O=C(CCN1CCCCC1)NCC[C@@H]1CC[C@@H](NS(=O)(=O)c2cccc(F)c2)[C@@H](CO)O1	·	·	–	·
O=C(Nc1ccccc1)N1CCCCN2[C@H](CO)[C@H](c3ccc(-c4ccncc4)cc3)[C@H]2C1	·	·	–	·
C/C(=N\Nc1ncc(Cl)cc1Cl)c1ccccn1	–	·	73	–
CCC(=O)NC(c1cccs1)c1cc(Cl)c2ccccc2c1O (stereo not drawn)	·	–	–	–
C[C@@H]1CN([C@@H](C)CO)C(=O)Cc2cc(NC(=O)Nc3ccc(F)cc3)ccc2O[C@H]1CN(C)Cc1ccccc1	·	·	–	·
O=C(CSc1ccccn1)N/N=C/c1cc([N+](=O)[O-])ccc1O	?	–	76	–
CCc1ccc(NC(=O)CSc2ccc(-c3ccccn3)nn2)cc1	–	–	51	–
COCC(=O)N1[C@H](CO)[C@H]2c3ccccc3NC[C@H]21	·	·	–	·
COc1cc2[nH]c(=S)nc(NCCCOC(C)C)c2cc1OC	–	–	55	–
Cc1ccc(C)c(S(=O)(=O)Nc2cc(SCC(=O)O)c(O)c3ccccc23)c1	·	·	54	–
c1ccc(-n2c(Cc3cn4ccsc4n3)nnc2N2CCOCC2)cc1	–	–	45	–
COc1ccc(/C=C2/C(=O)N(c3ccccc3)N=C2C)cc1	–	·	·	8.1
COc1cccc(/C=N/NC(=O)N/N=C/c2cccc(OC)c2O)c1O	–	–	–	–
C#CCOCCOCCOCCNc1nc(N2CCN(C(=O)CCCCCCCCCCNC(=O)[C@H]([C@@H](C)CC)n3cc(CCCCCN)nn3)CC2)nc(N2CCN(C(=O)CCCCCCCCCCNC(=O)[C@H]([C@@H](C)CC)n3cc(CCCCN=C(N)N)nn3)CC2)n1	·	·	–	–
CCC(=O)N1C[C@@H](C)[C@H](OC)CN(C)C(=O)c2ccc(NC(=O)Nc3ccccc3)cc2OC[C@H]1C	·	·	–	·
O=C(N/N=C/c1ccc([N+](=O)[O-])o1)C(O)c1ccccc1 (stereo not drawn)	-89	–	–	–
O=C(Nc1ccc(N2CCOCC2)nc1)c1cccs1	–	–	–	–
Cc1nnc2sc(SCC(=O)Nc3ccc(Cl)cc3)nn2c1=O	–	–	43	–
CC1=Nc2cc(C(=O)O)ccc2Sc2c(C)ccc(C)c21	–	–	·	–
CCCOc1ccc(-c2nc(=S)[nH][nH]2)cc1	-84	–	–	–
